In PubChem BioAssay (NCI) one finds growth inhibition data, which are given here for eight molecules.

A short description of assay [1]: NCI Yeast Anticancer Drug Screen. Data for the rad50 strain (AID 155).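 Also: 0% = growth of vehicle-only cultures of the same strain.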 The note with it: S. cerevisiae rad50 strain growth inhibition, stronger effect = higher value. In outline: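 Vehicle-treated cultures provide the reference for the growth inhibition reported for compound-exposed, repair-deficient yeast.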
Assay [2] in a line: NCI Yeast Anticancer Drug Screen. Data for the mec2-1 strain (AID 157). Particulars: S. cerevisiae mec2-1 strain, stronger effect = higher value. Summed up: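 Using mec2-1 yeast: add compound, measure growth, express inhibition versus vehicle-treated cultures.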
Assay [3] is described as follows: NCI Yeast Anticancer Drug Screen. Data for the sgs1 mgt1 strain (AID 161).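 Also: 0% = growth of cultures given vehicle only.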 The note with it: S. cerevisiae sgs1 mgt1 strain, stronger effect = higher value. Summed up: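 Percent growth inhibition was derived by comparing compound-exposed mutant yeast with vehicle-exposed cultures. The strain carries alterations in DNA damage repair.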
Assay [4] can be described thus: NCI Yeast Anticancer Drug Screen. Data for the cln2 rad14 strain (AID 165).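 Also: 0% = growth equal to vehicle treated cultures.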 Particulars: S. cerevisiae cln2 rad14 strain, stronger effect = higher value. In outline: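 Yeast strain cln2 rad14, bearing defects in cell cycle control and DNA repair, serves as the test system; values reflect growth inhibition compared with vehicle.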
A short description of assay [5]: NCI Yeast Anticancer Drug Screen. Data for the bub3 strain (AID 167). Particulars: S. cerevisiae bub3 mutant strain, stronger effect = higher value. Summed up: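 Mutant yeast screening strain plus compound; vehicle-treated cultures serve as the 0% inhibition reference.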
A short description of assay [6]: NCI Yeast Anticancer Drug Screen. Data for the mlh1 rad18 strain (AID 175). The note with it: S. cerevisiae mlh1 rad18 strain growth inhibition, stronger effect = higher value. In outline: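 Steps: expose repair-defective yeast to compound; measure growth; express inhibition against vehicle-treated controls.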
[7] abbreviates: at 5.0 µM (retest, dose inferred, filed as 0.5).
Setting [8] is: at 50.0 µM (retest, dose inferred, filed as 5.0).

About 79,000 compounds went through this panel and 15% of them were active in at least one assay; those are over-represented in the sample as a whole. A number with no mark means an inactive call. Active and inactive are the calls of the source. Rule as the data show it: active = growth inhibition above about 70%; inactive = the rest.

On to `Cc1oc2c([N+](=O)[O-])cccc2c1[N+](=O)[O-]`, for which the growth inhibition is 98% (active) in assay [1] (setting [7]); 98% (active) in assay [1] (setting [8]); 99.5% (active) in assay [1] (at 50.0 µM); 99% (active) in assay [2] (setting [7]); 99% (active) in assay [2] (setting [8]); 99.8% (active) in assay [2] (at 50.0 µM). Besides, the growth inhibition is 99% (active) in assay [3] (setting [7]); 98% (active) in assay [3] (setting [8]); 99.6% (active) in assay [3] (at 50.0 µM); 98% (active) in assay [4] (setting [7]); 98% (active) in assay [4] (setting [8]); 98.8% (active) in assay [4] (at 50.0 µM). Besides, the growth inhibition is 99% (active) in assay [5] (setting [7]); 99% (active) in assay [5] (setting [8]); 52.2% in assay [5] (at 50.0 µM); 98% (active) in assay [6] (setting [7]); 98% (active) in assay [6] (setting [8]); 99.7% (active) in assay [6] (at 50.0 µM).
As for `NC1=C(c2nc(-c3ccccc3)cs2)C(c2ccc(Br)cc2)c2c(c3ccccc3oc2=O)O1` (centres undefined), the growth inhibition in assay [1] (setting [7]) is 5%; in assay [1] (setting [8]), 99% (active); in assay [1] (at 50.0 µM), 0.8%; in assay [2] (setting [7]), 6%; in assay [2] (setting [8]), 100% (active); in assay [2] (at 50.0 µM), 29.2%. Besides, the growth inhibition in assay [3] (setting [7]) is 7%; in assay [3] (setting [8]), 99% (active); in assay [3] (at 50.0 µM) it was 17.2%; in assay [4] (setting [7]) it was 3%; in assay [4] (setting [8]), 99% (active); in assay [4] (at 50.0 µM), 42.4%. For the same molecule, the growth inhibition in assay [5] (setting [7]) was 4%; in assay [5] (setting [8]) it was 99% (active); in assay [5] (at 50.0 µM), 28.8%; in assay [6] (setting [7]), 6%; in assay [6] (setting [8]), 99% (active); in assay [6] (at 50.0 µM), 46.1%.
As to `CCOCCOC(=O)Cc1ccccc1`, the growth inhibition in assay [1] (setting [7]) is 5%; in assay [1] (setting [8]), 42%; in assay [1] (at 50.0 µM), 64.3%; in assay [2] (setting [7]), 2%; in assay [2] (setting [8]) it was 6%; in assay [2] (at 50.0 µM), 98.3% (active). The growth inhibition in assay [3] (setting [7]) was -1%; in assay [3] (setting [8]) it was 6%; in assay [3] (at 50.0 µM), 46.9%; in assay [4] (setting [7]), 4%; in assay [4] (setting [8]) it was 16%; in assay [4] (at 50.0 µM) it was 55.6%. Moreover, the growth inhibition is 7% in assay [5] (setting [7]); 12% in assay [5] (setting [8]); 94% (active) in assay [5] (at 50.0 µM); 6% in assay [6] (setting [7]); 19% in assay [6] (setting [8]); 95.5% (active) in assay [6] (at 50.0 µM).
`COc1cc2c(c(OC)c1OC)-c1ccc(O)c(=O)cc1C(NC(C)=O)CC2` (centres undefined): the growth inhibition is 1% in assay [1] (setting [7]); 3% in assay [1] (setting [8]); -26.1% in assay [1] (at 50.0 µM); -1% in assay [2] (setting [7]); -8% in assay [2] (setting [8]); 17.3% in assay [2] (at 50.0 µM). Moreover, the growth inhibition in assay [3] (setting [7]) was -15%; in assay [3] (setting [8]), 16%; in assay [3] (at 50.0 µM), -1.4%; in assay [4] (setting [7]) it was -21%; in assay [4] (setting [8]), 8%; in assay [4] (at 50.0 µM), 45.5%. Besides, the growth inhibition is -7% in assay [5] (setting [7]); 6% in assay [5] (setting [8]); 1.05% in assay [5] (at 50.0 µM); -9% in assay [6] (setting [7]); -2% in assay [6] (setting [8]); 59.6% in assay [6] (at 50.0 µM).
As for `CCCOc1ccc(/C=C/[N+](=O)[O-])cc1N`, the growth inhibition in assay [1] (setting [7]) was 58%; in assay [1] (setting [8]) it was 99% (active); in assay [1] (at 50.0 µM) it was 99.2% (active); in assay [2] (setting [7]), 52%; in assay [2] (setting [8]), 99% (active); in assay [2] (at 50.0 µM), 99.5% (active). The growth inhibition in assay [3] (setting [7]) was 78% (active); in assay [3] (setting [8]) it was -8%; in assay [3] (at 50.0 µM), 99.5% (active); in assay [4] (setting [7]), 17%; in assay [4] (setting [8]), 99% (active); in assay [4] (at 50.0 µM) it was 98.9% (active). Also, the growth inhibition in assay [5] (setting [7]) is 34%; in assay [5] (setting [8]) it was 99% (active); in assay [5] (at 50.0 µM), 99.5% (active); in assay [6] (setting [7]) it was 49%; in assay [6] (setting [8]), 99% (active); in assay [6] (at 50.0 µM), 99.3% (active).
For the molecule `C[C@@H]1CC[C@@]2(NC1)O[C@H]1C[C@H]3[C@@H]4CC[C@H]5C[C@@H](O)CC[C@]5(C)[C@H]4CC[C@]3(C)[C@H]1[C@@H]2C`, the growth inhibition was 45% in assay [1] (setting [7]); 98% (active) in assay [1] (setting [8]); 92.8% (active) in assay [1] (at 50.0 µM); 30% in assay [2] (setting [7]); 98% (active) in assay [2] (setting [8]); 93.5% (active) in assay [2] (at 50.0 µM). Moreover, the growth inhibition is 61% in assay [3] (setting [7]); 100% (active) in assay [3] (setting [8]); 93.9% (active) in assay [3] (at 50.0 µM); 46% in assay [4] (setting [7]); 99% (active) in assay [4] (setting [8]); 92% (active) in assay [4] (at 50.0 µM). Besides, the growth inhibition is 46% in assay [5] (setting [7]); 99% (active) in assay [5] (setting [8]); 93.5% (active) in assay [5] (at 50.0 µM); 31% in assay [6] (setting [7]); 98% (active) in assay [6] (setting [8]); 87.7% (active) in assay [6] (at 50.0 µM).
Regarding `O=C(Nc1ccccc1)c1cc([N+](=O)[O-])ccc1O`, the growth inhibition is -1% in assay [1] (setting [7]); 98% (active) in assay [1] (setting [8]); 95.7% (active) in assay [1] (at 50.0 µM); 0% in assay [2] (setting [7]); 97% (active) in assay [2] (setting [8]); 92% (active) in assay [2] (at 50.0 µM). Also, the growth inhibition in assay [3] (setting [7]) was 2%; in assay [3] (setting [8]), 95% (active); in assay [3] (at 50.0 µM), 62.5%; in assay [4] (setting [7]), -2%; in assay [4] (setting [8]), 86% (active); in assay [4] (at 50.0 µM) it was 32.5%. The growth inhibition in assay [5] (setting [7]) was 0%; in assay [5] (setting [8]) it was 96% (active); in assay [5] (at 50.0 µM), 90.5% (active); in assay [6] (setting [7]), 12%; in assay [6] (setting [8]), 96% (active); in assay [6] (at 50.0 µM), 97.5% (active).
For the molecule `O=C1C(=O)c2cccc3cccc1c23`, the growth inhibition in assay [1] (setting [7]) was 8%; in assay [1] (setting [8]), 79% (active); in assay [1] (at 50.0 µM), 64.2%; in assay [2] (setting [7]), 8%; in assay [2] (setting [8]), 51%; in assay [2] (at 50.0 µM), 30.4%. Further, the growth inhibition was 3% in assay [3] (setting [7]); 34% in assay [3] (setting [8]); 21.1% in assay [3] (at 50.0 µM); 6% in assay [4] (setting [7]); 50% in assay [4] (setting [8]); -3.15% in assay [4] (at 50.0 µM). Besides, the growth inhibition was 13% in assay [5] (setting [7]); 82% (active) in assay [5] (setting [8]); 13.2% in assay [5] (at 50.0 µM); 1% in assay [6] (setting [7]); 63% in assay [6] (setting [8]); 22.9% in assay [6] (at 50.0 µM).
